# According to PubChem BioAssay:
# Test: probe aCHRDL2 binding to arrayed compounds – biochemical, biotinylated probe, 635/667 nm fluorescence, primary screen (AID 1100)
# Conditions: small-molecule microarray, higher = more signal
row,Structure (SMILES),composite z-score
1,CC(CO)N1C(=O)[C@@H]2C3C(=O)OCCC/C=C\[C@H]3OC23C=CCN(C(C)(C)C)C(=O)[C@@H]13 (stereo not given in full),-0.522
2,CN1C(=O)C2C=CC(C(O)c3ccccc3)N(N(c3ccccc3)c3ccccc3)C2C1=O (stereo not given),0.632
3,C=CCOC(=O)[C@H]1[C@@H]2C(=O)O[C@@H](c3ccccc3)[C@@H](c3ccccc3)N2[C@@H](c2ccc(OCCOC(=O)[C@@H]3C[C@@H]4C(=O)N[C@@H](CCCCNC(C)=O)C(=O)N4[C@@H]3c3ccc(O)cc3)cc2)[C@]12C(=O)Nc1ccccc12,-0.187
4,C[C@H]1C2[C@H](Cc3ccccc3)NC(=O)[C@]23C(=O)N[C@H](Cc2ccccc2)C(=O)N2CCC[C@H]2C(=O)NC/C=C\C/C=C/C3[C@@H]2O[C@]12C (stereo not given in full),-0.19
5,CC(C)C(O)C1C=CC2C(=O)NC(=O)C2N1Nc1ccc(Cl)cc1Cl (stereo not given),1.37
6,COC(=O)C(CC#Cc1ccc2c(c1)[C@]1(C(=O)N2)[C@H](C(=O)Nc2nc3ccccc3s2)[C@H]2C(=O)O[C@H](c3ccccc3)[C@H](c3ccccc3)N2[C@@H]1c1ccc(O)cc1)C(=O)OC,0.454
7,CC(C)C(O)C1C=CC2C(=O)N(c3ccccc3)C(=O)C2N1Nc1ccc([N+](=O)[O-])cc1 (stereo not given),0.761
8,CC(C)C[C@@H]1NC(=O)[C@@H]2C[C@H](C(=O)NCc3ccc(F)cc3)[C@H](c3cccc(OCCO)c3)N2C1=O,0.0811
9,CCCC[C@H]1OB(O)C[C@H]2C1=C(COC)C[C@H]1C(=O)N(C)C(=O)[C@H]12,-0.599
10,COCCOC(=O)N1C(=O)[C@@]2(c3cc(C#Cc4ccc(OC)cc4)ccc31)[C@H](c1ccccc1OCCO)N1[C@H](c3ccccc3)[C@H](c3ccccc3)OC(=O)[C@H]1[C@@H]2C(=O)NC[C@H](O)c1ccccc1,0.145
11,CCOC(=O)C[C@H]1[C@H](OC(=O)c2ccc(C(=O)c3ccccc3)cc2)[C@@H](NC(=O)c2ccccc2)c2cc(OCCCO)ccc2N1C(=O)c1ccc2ccccc2n1,-0.267
12,O=C(c1ccccc1)N1C(=O)[C@@]2(Cc3ccccc31)N=C(c1ccc(OCCCO)cc1)O[C@H]2c1ccccc1,0.965
13,Cc1ccc(N2C(=O)c3ccccc3[C@@H](C(=O)NC3CC3)[C@@H]2c2ccc(CO)cc2)nc1,0.908
14,[N-]=[N+]=Nc1ccccc1[C@@H]1OC(c2ccc(OCCCO)cc2)=N[C@]1(CCS(=O)(=O)c1ccccc1)C(N)=O,1.25
15,COC(=O)C(CC#Cc1ccc2c(c1)[C@]1(C(=O)N2)[C@H](C(=O)Nc2nc3ccccc3s2)[C@H]2C(=O)O[C@H](c3ccccc3)[C@H](c3ccccc3)N2[C@@H]1c1ccccc1OCCO)C(=O)OC,0.561
16,CCOC(=O)C[C@H]1[C@H](OC(=O)c2ccc(C(=O)c3ccccc3)cc2)[C@@H](NC(=O)CC(C)C)c2cc(OCCCO)ccc2N1C(=O)c1ccc2ccccc2n1,-0.399
17,C=CC[C@]1(C(=O)NCc2ccccc2)N=C(c2ccc(OCCCO)cc2)O[C@H]1c1ccccc1N=[N+]=[N-],1.11
18,OCCCC1=CC(c2cccs2)N(Cc2cc3c(cc2Br)OCO3)CC1 (stereo not given),0.197
19,COc1ccc(C#Cc2ccc3c(c2)[C@]2(C(=O)N3)[C@H](C(=O)Nc3nc4ccccc4s3)[C@H]3C(=O)O[C@H](c4ccccc4)[C@H](c4ccccc4)N3[C@@H]2c2ccc(O)cc2)cc1,0.144
20,NC(=O)[C@@H]1[C@H]2C(=O)O[C@H](c3ccccc3)[C@H](c3ccccc3)N2[C@H](c2ccc(O)cc2)[C@@]12C(=O)Nc1ccccc12,0.798
21,CCCCC(CC)C(O)C1C=CC2C(=O)N(Cc3ccccc3)C(=O)C2N1n1cnnc1 (stereo not given),0.552
22,O=C1O[C@H](c2ccccc2)[C@H](c2ccccc2)N2[C@H]1[C@@H](C(=O)N1CCCCCCC1)[C@]1(C(=O)Nc3ccc(C#CCCO)cc31)[C@H]2c1ccccc1OCCO,1.53
23,C=CCNC(=O)[C@H]1[C@@H]2C(=O)O[C@@H](c3ccccc3)[C@@H](c3ccccc3)N2[C@@H](c2ccccc2OCCO)[C@]12C(=O)Nc1ccc(C#CCCO)cc12,0.784
24,COc1ccc(C#Cc2ccc3c(c2)[C@]2(C(=O)N3)[C@H](c3ccccc3OCCO)N3[C@H](c4ccccc4)[C@H](c4ccccc4)OC(=O)[C@H]3[C@@H]2C(=O)Nc2nc3ccccc3s2)cc1,-0.197
25,CN1C(=O)C2C=CC(C(O)C3CC=CCC3)N(N(c3ccccc3)c3ccccc3)C2C1=O (stereo not given),0.944
